Where “and” joins values, the source holds several entries; their conditions need not be identical. Equal entries are not always repeated. About 2,000 (36%) of roughly 5,500 compounds were called active. Not shown: some 18% with an inconclusive outcome. No stated cut-off is given here; in the data, active means normalized growth mostly below about 0.91 (no sharp cut-off); inconclusive means no clear call, values can overlap the other calls; inactive means mostly above about 0.92. Some of the results follow.
Test: chemical genetic growth profiling, strain panel (AID 1159580);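 further: tested at 20 µM; growth read once vehicle control cultures reached saturation at 30 °C; 1 = growth at the plate median or of vehicle wells; lower values mean less growth of the strain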
Details: S. cerevisiae deletion strains, growth OD

Measured: normalized growth

COc1ccc2c(c1)OC[C@@H](Cc1ccc(OC)c(OC)c1)[C@H]2O
active: locus YDR137W, strain rgp1, active compounds read low 0.806
inactive: locus YAL013W, strain DEP1, active compounds read low 0.986 | locus YAL021C, strain ccr4, active compounds read low 0.993 | locus YAL026C, strain drs2, active compounds read low 1.02 | locus YAL030W, strain snc1, active compounds read low 1.01 | locus YBL061C, strain skt5, active compounds read low 1 | locus YBR009C, strain hhf1, active compounds read low 0.993 | locus YBR021W, strain FUR4, active compounds read low 1.06 | locus YBR023C, strain chs3, active compounds read low 0.999 | locus YBR171W, strain sec66, active compounds read low 1.01 | locus YBR229C, strain ROT2, active compounds read low 1 | locus YBR231C, strain swc5, active compounds read low 1.01 | locus YBR279W, strain paf1, active compounds read low 1.02 | locus YCL011C, strain gbp2, active compounds read low 1.01 | locus YCL016C, strain dcc1, active compounds read low 1 | locus YCL029C, strain bik1, active compounds read low 0.953 | locus YCL061C, strain MRC1, active compounds read low 0.98 | locus YCL069W, strain vba3, active compounds read low 1.01 | locus YCR088W, strain abp1, active compounds read low 0.999 | locus YDL005C, strain med2, active compounds read low 0.999 | locus YDL035C, strain GPR1, active compounds read low 0.984 | locus YDL040C, strain nat1, active compounds read low 0.991 | locus YDL074C, strain BRE1, active compounds read low 0.995 | locus YDL101C, strain DUN1, active compounds read low 1 | locus YDL134C, strain PPH21, active compounds read low 1.06 | locus YDL185W, strain tfp1, active compounds read low 0.943 | locus YDL192W, strain arf1, active compounds read low 0.967 | locus YDR001C, strain nth1, active compounds read low 1 | locus YDR069C, strain doa4, active compounds read low 0.992 | locus YDR101C, strain arx1, active compounds read low 0.981 | locus YDR159W, strain sac3, active compounds read low 0.939 | locus YDR162C, strain NBP2, active compounds read low 1.01 | locus YDR195W, strain ref2 1 | locus YDR297W, strain sur2, active compounds read low 1 | locus YDR318W, strain mcm21, active compounds read low 0.981 | locus YDR334W, strain swr1, active compounds read low 1.02 | locus YDR335W, strain msn5, active compounds read low 1.01 | locus YDR388W, active compounds read low 0.969 | locus YDR392W, strain spt3, active compounds read low 0.929 | locus YDR502C, strain sam2, active compounds read low 0.983 | locus YEL003W, strain gim4, active compounds read low 1.01 | locus YEL037C, strain rad23, active compounds read low 1.01 | locus YEL061C, strain CIN8 (second series), active compounds read low 1.01 | locus YEL061C, strain CIN8, active compounds read low 0.99 | locus YER015W, strain faa2, active compounds read low 1.01 | locus YER016W, strain bim1, active compounds read low 1.01 | locus YER110C, active compounds read low 0.978 | locus YER111C, strain swi4, active compounds read low 1 | locus YER155C, strain BEM2 (second series), active compounds read low 1.01 | locus YER155C, strain BEM2, active compounds read low 0.984 | locus YER167W, strain BCK2, active compounds read low 0.957 | locus YFR010W, strain ubp6, active compounds read low 1.01 | locus YGL078C, strain dbp3, active compounds read low 0.977 | locus YGL086W, strain mad1, active compounds read low 0.989 | locus YGL167C, strain pmr1, active compounds read low 1.01 | locus YGL173C, strain kem1, active compounds read low 1.02 | locus YGL227W, strain vid30, active compounds read low 0.999 | locus YGL240W, strain doc1, active compounds read low 1.01 | locus YGL248W, strain PDE1, active compounds read low 1.03 | locus YGL253W, strain hxk2, active compounds read low 1 | locus YGR135W, strain pre9, active compounds read low 0.99 | locus YGR252W, strain gcn5, active compounds read low 1.01 | locus YHR013C, strain ard1, active compounds read low 1.01 | locus YHR027C, strain rpn1, active compounds read low 0.999 | locus YHR030C, strain SLT2, active compounds read low 0.987 and 0.938 | locus YHR079C, strain IRE1 (second series), active compounds read low 0.979 | locus YHR079C, strain IRE1, active compounds read low 0.956 | locus YHR094C, strain hxt1, active compounds read low 0.978 | locus YHR129C, strain ARP1, active compounds read low 0.994 | locus YHR142W, strain chs7, active compounds read low 0.975 | locus YHR200W, strain rpn10, active compounds read low 0.966 | locus YIL066C, strain RNR3, active compounds read low 1.01 | locus YIL073C, strain SPO22, active compounds read low 0.919 | locus YIR030C, strain dcg1, active compounds read low 0.955 | locus YJL092W, strain hpr5, active compounds read low 1.01 | locus YJL095W, strain BCK1 (second series), active compounds read low 1.01 | locus YJL095W, strain BCK1, active compounds read low 1.04 and 0.939 | locus YJL115W, strain asf1, active compounds read low 1.01 | locus YJL129C, strain trk1, active compounds read low 0.956 | locus YJL134W, strain LCB3, active compounds read low 0.991 | locus YJL154C, strain vps35, active compounds read low 1.01 | locus YJL164C, strain tpk1, active compounds read low 0.993 | locus YJL166W, strain qcr8, active compounds read low 1.01 | locus YJL168C, strain set2, active compounds read low 0.997 | locus YJL187C, strain SWE1 (second series), active compounds read low 1.01 | locus YJL187C, strain SWE1, active compounds read low 1 | locus YJR043C, strain POL32, active compounds read low 1.01
